For 26 compounds, Potency, outcome and activity change, negative = cytotoxicity results are on record in PubChem BioAssay (NCATS).

Experiment [1] concerns the target Glucocorticoid receptor (Homo sapiens) (UniProt P04150). As to the kind of experiment: GR-GFP Redistribution (AID 450;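 active = compounds whose dose series gives a full or clear partial fitted curve of increased nuclear translocation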; note: potency is the fitted concentration of half-maximal effect). As to conditions: U2OS GR-GFP nuclear translocation, laser cytometry, 2 h.
For experiment [2] the target is unchanged. Briefly: GR-EFC Redistribution (AID 451; calls by dose curve; note: potency is the fitted concentration of half-maximal effect). To be noted: CHO-K1 GR-EFC translocation, beta-gal luminescence, 2 h. The method in brief:
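Translocation of GR-ED fusion to nuclear EA restores b-gal, read by luminescence after 1 h room-temperature detection. Engineered CHO-K1 biosensor cells, 1,000/well, exposed 2 h at 37 C to titrations up to 46 uM final.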

The target of experiment [3] is Mitogen-activated protein kinase 10 (Mus musculus) (UniProt Q61831). Briefly: JNK3 AlphaScreen Assay (AID 530; active = well fitted curve in either direction with a large enough effect, not every such curve was filed as active;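 note: kinase came from lysate of stimulated human HepG2 cells; signal reports phosphorylation of biotinylated GST-cJun 1-79 at Ser73 with 10 µM ATP; % is set by controls: 0 for no effect and ±100 for the full control effect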). As to conditions: JNK3 lysate, c-Jun phosphorylation; series mostly up to 57.1 µM. The method in brief: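 Room-temperature AlphaScreen kinase assay; pre-activated HepG2 lysate as JNK3 source, biotin-GST-cJun(1-79) substrate, 10 uM ATP, compound 15 min preincubation.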

The nature of experiment [4]: Cell Viability - N2a (AID 540).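 For activity change, negative = cytotoxicity: plate controls were DMSO alone for no effect and tamoxifen control for full effect.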 Note: nearly all actives have a fitted effect of over 45% in size. Note: potency is the fitted concentration of half-maximal effect. As to conditions: N2a mouse neuroblastoma cell viability; activity change, negative = cytotoxicity: at 92.2 µM (top of the series). Put shortly:
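Mouse neuroblastoma N2a cells (1500/well) were preincubated 5 hr at 37 °C, then exposed to compounds for 40 hr at 37 °C in complete medium. Viability was read as intracellular ATP by CellTiter-Glo luminescence; AC50 from Hill fits.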

The nature of experiment [5]: Cell Viability - HUV-EC-C (AID 542). For activity change, negative = cytotoxicity: % is set by controls: 0 for no effect and ±100 for the full control effect. Note: nearly all actives have a fitted effect of over 35% in size. Note: potency is the fitted concentration of half-maximal effect. As to conditions: HUV-EC-C endothelial cell viability, qHTS; series mostly up to 92.2 µM. The method in brief: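 HUV-EC-C normal human vascular endothelial cells, 1000 cells/well, pre-incubated 5 hr at 37 °C, then exposed to compounds for 40 hr at 37 °C in complete medium. Viability measured as intracellular ATP by CellTiter-Glo luminescence; AC50 from Hill fits.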
(qHTS replaces the single test concentration by a dilution series.)

A short description of experiment [6]: Cell Viability - H-4-II-E (AID 543). Note: nearly all actives have a fitted effect of over 35% in size. Note: potency is the fitted concentration of half-maximal effect. To be noted: H-4-II-E rat hepatoma viability; series mostly up to 92.2 µM. The method in brief:
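Rat hepatoma H-4-II-E cells (1500/well) were plated, incubated 5 hr at 37 °C, then exposed to compounds for 40 hr at 37 °C. Cellular ATP was read by CellTiter-Glo luminescence; AC50 came from Hill-equation fits of concentration-response data.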

Experiment [7] can be described thus: Cell Viability - SH-SY5Y (AID 544). Note: nearly all actives have a fitted effect of over 55% in size. Note: potency is the fitted concentration of half-maximal effect. To be noted: SH-SY5Y neuroblastoma cell viability; series mostly up to 92.2 µM. Put shortly: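 Human neuroblastoma SH-SY5Y cells (1500/well) in complete medium were exposed to compounds for 40 hr at 37 °C; intracellular ATP was then quantified by CellTiter-Glo luminescence after 20 min at room temperature. AC50 came from Hill-equation concentration-response fits.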

Experiment [8] in a line: Cell Viability - Renal Proximal Tubule (AID 545).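 For activity change, negative = cytotoxicity: 0% = DMSO only and -100% = 100 µM tamoxifen.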 Note: nearly all actives have a fitted effect of over 40% in size. Note: potency is the fitted concentration of half-maximal effect. As to conditions: renal proximal tubule cells viability; series mostly up to 91.7 µM. The method in brief: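 In this qHTS format, normal rat kidney-derived proximal tubule cells in complete culture medium receive compound titrations, then sit 40 hours at 37 °C before luciferase-based ATP quantitation; potency is reported as AC50 from concentration-response curves.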

Experiment [9] is described as follows: Cell Viability - Mesenchymal (AID 546).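 For activity change, negative = cytotoxicity: 0% = DMSO only and -100% = 100 µM tamoxifen.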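 Note: cells exposed to compound for 40 hours before reading.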 Note: potency is the fitted concentration of half-maximal effect. To be noted: mesenchymal cells viability, qHTS; activity change, negative = cytotoxicity: at 91.7 µM (top of the series). Put shortly:
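AC50 values reflect the drop in intracellular ATP in a human kidney mesenchymal line derived from normal glomeruli. Treatment lasts 40 hr at 37 °C in complete medium, and the signal comes from CellTiter-Glo luminescence.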

Experiment [10] can be described thus: Cell Viability - NIH 3T3 (AID 541).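 For activity change, negative = cytotoxicity: plate controls were DMSO alone for no effect and tamoxifen positive control for full effect.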 Note: nearly all actives have a fitted effect of over 25% in size. Note: potency is the fitted concentration of half-maximal effect. To be noted: NIH 3T3 cell viability, qHTS; activity change, negative = cytotoxicity: at 92.2 µM (top of the series). The method in brief:
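NIH 3T3 mouse embryo fibroblasts (1000 cells/well) were plated in complete medium and treated with compound for 40 hr at 37 °C. Viability was read as intracellular ATP by CellTiter-Glo luminescence; AC50 values came from Hill-equation fits of concentration-response data.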

“And” between values parts separate entries of the source, which are not always exact repeats. Equal entries are not always repeated. Inconclusive results are not listed. The source holds several records for some structures; these can differ, active in one and inactive in another. The source made the active and inactive calls. Unless noted, calls come from the whole dose curve; as a rule, active = well fitted curve in the direction sought with a large enough effect; inconclusive = small, poorly fitted or top-dose-only effect, or another doubt; inactive = no such curve, though single readings can be large; an effect the other way counts as inactive or inconclusive.

Sequence of Glucocorticoid receptor (Homo sapiens) (P04150 whole entry, looked up): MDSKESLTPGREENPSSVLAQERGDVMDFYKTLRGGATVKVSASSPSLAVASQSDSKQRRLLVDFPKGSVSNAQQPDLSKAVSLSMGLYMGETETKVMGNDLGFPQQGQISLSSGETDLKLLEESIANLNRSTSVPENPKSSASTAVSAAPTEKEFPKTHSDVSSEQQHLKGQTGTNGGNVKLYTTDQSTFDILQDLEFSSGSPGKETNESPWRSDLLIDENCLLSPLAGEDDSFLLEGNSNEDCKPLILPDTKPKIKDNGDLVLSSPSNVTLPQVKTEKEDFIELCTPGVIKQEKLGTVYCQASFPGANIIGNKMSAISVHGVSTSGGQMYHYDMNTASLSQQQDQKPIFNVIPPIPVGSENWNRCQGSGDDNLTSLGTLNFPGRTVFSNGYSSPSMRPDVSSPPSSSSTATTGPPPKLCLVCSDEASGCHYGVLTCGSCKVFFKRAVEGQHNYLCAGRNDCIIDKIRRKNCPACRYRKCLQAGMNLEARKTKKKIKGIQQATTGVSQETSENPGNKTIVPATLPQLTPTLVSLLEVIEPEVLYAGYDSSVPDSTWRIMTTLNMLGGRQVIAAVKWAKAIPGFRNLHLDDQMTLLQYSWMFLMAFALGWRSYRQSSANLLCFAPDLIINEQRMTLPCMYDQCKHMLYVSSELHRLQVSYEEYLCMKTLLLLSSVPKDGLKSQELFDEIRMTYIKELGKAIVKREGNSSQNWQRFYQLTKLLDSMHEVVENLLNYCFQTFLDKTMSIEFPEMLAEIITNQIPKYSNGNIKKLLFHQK

For the compound `O=C(CCCN1CCC(n2c(=O)[nH]c3ccccc32)CC1)c1ccc(F)cc1`, the Potency in experiment [1] and in experiment [2] was > 20.6 µM (inactive) each time. Moreover, the outcome in [3] was inactive.
For the compound `O=C1NCN(c2ccccc2)C12CCN(CCCOc1ccc(F)cc1)CC2`, the Potency in experiment [1] and in [2] was > 46 µM (inactive) in each case. Moreover, the compound was called inactive in experiment [3].
As to `NC(=O)CN1CCCC1=O`, the Potency was > 46 µM (inactive) and > 20.6 µM (inactive) in experiment [1]; > 46 µM (inactive) and > 20.6 µM (inactive) in experiment [2]. Also, the result in [3] was inactive.
Consider `CN(C)C(=S)SSC(=S)N(C)C`, for which, in experiment [3], the result was inactive. The Potency in [4] was 5.01 µM (active); in experiment [5], 15.8 µM (active); in [6] it was 3.98 µM (active); in experiment [7], 0.0158 µM (active); in experiment [8], 20 µM (active). In addition, the activity change, negative = cytotoxicity in experiment [9] was -103% (active).
For `C[C@H](N)[C@H](O)c1ccc(O)c(O)c1`, the call in experiment [3] was inactive.
`CC(C)[N+](C)(CCC(C(N)=O)(c1ccccc1)c1ccccc1)C(C)C`: the Potency in [1] and in experiment [2] was > 20.6 µM (inactive) each time. Also, the outcome in experiment [3] was inactive.
With `CNC(=O)Oc1cccc2ccccc12`, the outcome in experiment [3] was inactive. The Potency result in experiment [4], in [5], in experiment [6], in experiment [8] and in experiment [9] was “inactive” in each case.
Take `CCCCCCCCCCCC[N+](C)(C)CCOc1ccccc1`: in experiment [3], the compound was classed as inactive. Moreover, the Potency is 7.94 µM (active) in experiment [4]; 31.6 µM (active) in experiment [5]; 39.8 µM (active) in experiment [6]; 12.6 µM (active) in [8]; 25.1 µM (active) in [9]. Further, in experiment [10], the activity change, negative = cytotoxicity was -137% (active). Also, in experiment [7], the Potency result is “inactive”.
In the case of `Oc1c(Br)cc(Br)cc1Br`, the call in [3] was inactive. Moreover, the Potency entry in [4], in experiment [10], in experiment [5], in [6], in [7] and in experiment [8] was “inactive” throughout. In addition, the Potency entry in [9] was “inactive”.
In the case of `C[N+]1(C)[C@@H]2CC[C@H]1CC(OC(=O)C(CO)c1ccccc1)C2` (stereo partly specified), the Potency in experiment [1] is > 20.6 µM (inactive).
As to `OC(c1ccccc1)(c1ccccc1)C1CCNCC1`, the Potency in [1] and in experiment [2] was > 20.6 µM (inactive) each time. Also, the compound was called inactive in [3].
For the compound `CCCCCCCCC(=O)NCc1ccc(O)c(OC)c1`, the Potency in experiment [1] and in [2] was > 46 µM (inactive) in each case.
Turning to `COP(=O)(OC)C(O)C(Cl)(Cl)Cl` (stereo unspecified), the Potency in experiment [1] was > 20.6 µM (inactive).
Take `Cc1ccc(O)cc1`: the compound was called inactive in experiment [3].
As for `COC(=O)C1=CCCN(C)C1`, the Potency in experiment [1] was > 46 µM (inactive) and > 20.6 µM (inactive); in experiment [2], > 46 µM (inactive) and > 20.6 µM (inactive). Further, the outcome in experiment [3] was inactive.
`COP(=O)(OC)OC=C(Cl)Cl`: the call in [3] was inactive. Further, the Potency entry in experiment [4], in experiment [5], in experiment [6], in [8] and in experiment [9] was “inactive” each time. Also, the Potency in experiment [10] is 12.6 µM (active); in experiment [7], 15.8 µM (active).
With `COc1ccc(C(=O)N2CCCC2=O)cc1`, the Potency in experiment [1] was > 46 µM (inactive) and > 20.6 µM (inactive); in experiment [2], > 46 µM (inactive). Further, the result in experiment [3] was inactive.
Turning to `COc1ccc(CN2CCNCC2)c(OC)c1OC`, the Potency in experiment [1] and in [2] was > 20.6 µM (inactive) throughout. Moreover, in [3], the result was inactive.
Regarding `CCC(=O)O[C@H]1CC[C@H]2[C@@H]3CCC4=CC(=O)CC[C@]4(C)[C@H]3CC[C@]12C`, the Potency in experiment [1] and in [2] was > 20.6 µM (inactive) in each case. The compound was classed as inactive in experiment [3].
As to `O=C(CCl)c1ccc(Cl)cc1Cl`, in [3], the result was inactive. Further, the Potency in experiment [4] was 31.6 µM (active); in [6], 10 µM (active); in [7], 1.26 µM (active); in experiment [9] it was 31.6 µM (active). Further, the activity change, negative = cytotoxicity in experiment [10] is -145% (active).
On to `CN1[C@@H]2CC[C@H]1CC(OC(=O)c1cc(Cl)cc(Cl)c1)C2` (stereo partly specified), for which the Potency in experiment [1] and in [2] was > 46 µM (inactive) in each case. Besides, the compound was classed as inactive in experiment [3].
In the case of `Oc1ccc2[nH]cc(CCCCN3CC=C(c4ccccc4)CC3)c2c1`, the Potency in experiment [1] and in [2] was > 46 µM (inactive) throughout.
For the compound `C[C@@H]1C[C@@H]([C@H](O)CC2CC(=O)NC(=O)C2)C(=O)[C@@H](C)C1`, the call in [3] was inactive. Besides, the Potency was 0.126 µM (active) in experiment [4]; 100 nM (active) and 126 nM (active) in experiment [10]; 0.1 µM (active) in [5]; 126 nM (active) and 100 nM (active) in experiment [6]; 63.1 nM (active) and inactive in experiment [7]; 79.4 nM (active) and 50.1 nM (active) in experiment [9].
For the compound `c1ccc2nc(N3CCNCC3)ccc2c1`, the Potency was > 46 µM (inactive) and > 20.6 µM (inactive) in experiment [1]; > 46 µM (inactive) and > 20.6 µM (inactive) in experiment [2]. In [3], the call was inactive.
`CC[n+]1c(-c2ccccc2)c2cc(N)ccc2c2ccc(N)cc21`: in experiment [4], the activity change, negative = cytotoxicity is -81.5% (active). For the same compound, the Potency in experiment [9] was 31.6 µM (active).
As for `O=C(O)c1nn(Cc2ccc(Cl)cc2Cl)c2ccccc12`, the Potency in experiment [1] and in experiment [2] was > 46 µM (inactive) throughout. For the same compound, in experiment [3], the compound was called inactive.
